From PubChem BioAssay
Sampled rows, rich in hits. Any-hit rate of the full collection: about 1.3%.
CRFBP-R2 agonist: CRF-BP/CRF-R2 complex agonism. 350,000 compounds, 0.46% hits. activation, % at 13.2 µM. HEK293 CRF-R2/CRF-BP, calcium dye fluorescence (FLIPR); percent of saturating CRF peptide response. AID 588473;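 active = activation of at least 50%, plus an integration ratio under a set limit after plate pattern correction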;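 note: plate controls were neutral control wells without compound for no effect and CRF at EC100 for full effect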
CRFR2-BP antag: antagonists of CRF-binding protein/CRF-R2 receptor complex. HEK293 CRF-R2/CRF-BP, CRF-induced calcium fluorescence. inhibition, % at 11.8 µM. 350,000 compounds, 0.59% hits;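 active = inhibition of the ligand-induced calcium signal above about 50% at the single tested concentration, limit read from the data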
cardiac RTF act: cardiac RTF calcium sensitization; P19429+P45379; IANBD-labeled TnC RTF fluorescence at EC20 calcium; 0% EC20 calcium, 100% full calcium; activation, % at 7.2 µM; 340,000 compounds, 0.24% hits; AID 493008;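 active = activation above the mean over all tested compounds plus 3 SD, cut at about 30% in these data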;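 note: rise in fluorescence read as greater calcium sensitivity of cardiac thin filaments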
Cardiac RTF inh: cardiac RTF calcium desensitization. P19429+P45379. IANBD-labeled cardiac RTF, Ca2+ fluorescence. inhibition, % at 7.15 µM. 340,000 compounds, 0.12% hits. AID 493244;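 active = inhibition above the mean inhibition of all tested compounds plus 3 SD, cut at about 17% in these data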;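 note: assay run at fixed EC70 calcium of 1.6 mM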
Active calls of the source: *; i = inactive; nt = no result given; + = active, no number.

SMILES	CRFBP-R2 agonist	CRFR2-BP antag	cardiac RTF act	Cardiac RTF inh
CN(C)c1c([N+](=O)[O-])ncn1C	0	54*	-1	2
COc1ccc(C)cc1NC(=O)N1CCCc2ccccc21	2	53*	-5	10
CCOC(=O)CC(=O)CSc1nc(-c2ccc3c(c2)OCO3)cc(C(F)(F)F)c1C#N	37	-78	40*	-12
COC(=O)C(CC(=O)c1cccc(OC)c1)c1ccc(F)cc1 (stereo not given)	0	55*	0	-4
COCCN(CCOC)S(=O)(=O)c1ccc(C(=O)Nc2c(C)n(C)n(-c3ccccc3)c2=O)cc1	-1	20	-3	-1
Cc1ccc(CC(=O)NCCCc2ccccc2)cc1	-4	60*	-5	-3
CCN(c1cccc(C)c1)c1nc2ccsc2c(=O)s1	-6	70*	-3	-14
O=C(Nc1ccccc1)Nc1cc(OCC(F)(F)F)cc(OCC(F)(F)F)c1	23	55*	3	2
CC(C)c1ccc(S(=O)(=O)c2nnn3c2nc(N2CCCCC2)c2ccccc23)cc1	0	37	-4	-2
Cc1ccc(SC[C@H](C)CN2CC[C@H](C(C)(C)C)CCC2=O)cc1	-2	-4	1	1
CNCC(=O)O	-1	77*	6	-10
Cc1cc(C)c(S(=O)(=O)n2ccc3ccccc32)c(C)c1	-1	58*	-2	7
O=C1N[C@@H](Cc2ccccc2)C(=O)N2CCCC12 (stereo not given in full)	2	6	-3	0
Cc1ccc(S(=O)(=O)N2CCOCC2)cc1C(=O)N1CCC(Cc2ccccc2)CC1	0	-7	3	-4
COc1cc(/C=C2\SC(=S)N(NS(=O)(=O)c3ccc(C)cc3)C2=O)cc(OC)c1OC	1	55*	-2	-1
COc1cc(/C=C2\SC(=S)N(C(C(=O)O)c3ccccc3)C2=O)ccc1O (stereo not given)	53*	-51	6	-5
N#Cc1nc2ccccc2n1OCc1ccccc1	-3	18	nt	nt
COc1ccc(/C=C/c2c([N+](=O)[O-])c(=O)n(C)c(=O)n2C)cc1O	1	52*	-1	-1
Fc1ccc(Br)cc1C1C=C(c2ccc(Br)cc2)Nc2ncnn21 (stereo not given)	102*	-71	6	-20
CC(C)NS(=O)(=O)c1ccc(NC(=O)C(C)OC(=O)CCC2CCCC2)cc1 (stereo not given)	5	-14	1	-8
CC1=C(C(=O)N(C)C)CC(CC(=O)NCc2cccs2)C(=O)N1CCCN1CCCC1=O (stereo not given)	0	10	nt	nt
CC(=O)N1CCN(C(=O)CCc2nc3ccccc3c(=O)[nH]2)CC1	8	-43	-7	-3
CCc1ccc(C2=CC(c3cc(Br)ccc3F)n3ncnc3N2)cc1 (stereo not given)	54*	-10	-4	-3
COc1ccc(C2Nc3ccc(Br)cc3C(c3ccccc3)N2CC(=O)O)cc1 (stereo not given)	-6	87*	-7	8
O=C1NC(=S)S/C1=C/c1ccc(N2CCOCC2)o1	52*	-56	34*	-5
SMILES	CRFBP-R2 agonist	CRFR2-BP antag	cardiac RTF act	Cardiac RTF inh
CCCCNC(=O)c1sc(=S)n2c1[nH]c(=O)c1ccccc12	50*	55*	3	-20
CC1(C)CC(=O)C2=C(C1)OC(N)=C(C#N)C2c1cc2c(cc1[N+](=O)[O-])OCO2 (stereo not given)	96*	-40	10	-14
O=C(COC(=O)c1nc(Cl)ccc1Cl)NC(=O)c1ccccc1	0	14	-1	-5
O=C1CC(c2cccc(F)c2)SC(N(c2ccccc2)c2ccccc2)=N1 (stereo not given)	-1	85*	0	-4
CCC(=O)Nc1ccc(OCC2CCCO2)cc1 (stereo not given)	2	7	-8	0
COc1cc(/C=C2\SC(=S)N(NS(=O)(=O)c3ccccc3)C2=O)ccc1O	27	-36	0	3
O=C1CSC(c2nn(-c3ccccc3)cc2-c2cc3ccccc3oc2=O)N1Cc1ccco1 (stereo not given)	4	84*	6	-3
Cc1ccc(-n2nc3c(c2NC(=O)c2cccs2)CSC3)cc1	5	-11	2	2
COc1ccccc1CCC(=O)N1CCN(S(=O)(=O)c2cccc(F)c2)CC1	1	5	0	-5
CC1=NN(c2cccc([N+](=O)[O-])c2)C(=O)C1	-1	3	7	4
O=C(O)c1cnc(-c2ccccc2)nc1Sc1ccc(Cl)cc1Cl	-3	97*	10	16
Brc1ccc(-c2cn3nc4c(nc3n2)CCCC4)cc1	6	22	20	-22
O=C(O)c1cccc(N2C(=O)C3C4C=CC(C4=C(c4ccccc4)c4ccccc4)C3C2=O)c1 (stereo not given)	-2	28	nt	nt
COc1ccc(N2C(=O)c3ccccc3C2=O)cc1	-2	24	0	-2
Cc1ccc(C(=O)N/N=C\c2ccccn2)cn1	2	113*	2	-7
COc1ccc(/C=C2\SC(=O)N(CCCC(=O)Nc3cc(Cl)ccc3C(=O)O)C2=O)cc1	-1	34	-3	7
COc1ccc(C(=O)c2sc3nc(C)cc(-c4cccs4)c3c2N)cc1OC	108*	-132	44*	-57
COC(=O)CN1C(=O)COc2ccc(S(=O)(=O)NCc3ccc(Cl)cc3)cc21	1	99*	-9	-1
Cc1cc(C)cc(N=Cc2[nH]c3ccc(Br)c(Cl)c3c2O)c1	197*	-151	64*	-88
Cc1cc(F)ccc1S(=O)(=O)NCC1CC2CCC1C2 (stereo not given)	87*	-93	1	-11
O=C(CCn1c2c(c3ccccc31)CCCC2)NNC(=O)c1ccccc1[N+](=O)[O-]	0	-29	-1	7
COc1ccc(C(CC(=O)Nc2ccc(F)cc2)c2ccccc2)cc1 (stereo not given)	5	52*	4	4
COc1ccc2c(C)cc(SCc3c(C)noc3C)nc2c1	-1	56*	5	-16
CCc1ccc(C(C)NC(=S)NC2CCCCC2)cc1 (stereo not given)	5	71*	0	6
COC(=O)C1=NN(c2ccccc2)C2(S1)SC(C(C)=O)=C(C)N2c1ccccc1 (stereo not given)	-1	65*	0	0
SMILES	CRFBP-R2 agonist	CRFR2-BP antag	cardiac RTF act	Cardiac RTF inh
Cc1cnc(NC(=O)CSc2ncc(-c3ccccc3)n2Cc2ccco2)s1	60*	-59	-2	5
COc1ccc(Cl)cc1NC(=O)CN(C)C(=O)c1ccc(-n2cncn2)cc1	-3	-1	1	1
O=C1c2ccccc2C(=O)c2c(O)c(O)cc(O)c21	4	52*	3	-4
CCOc1ccc(NS(=O)(=O)c2ccc(NC(=O)[C@@H]3CCCC[C@@H]3C(=O)O)cc2)cc1	189*	-225	-2	-9
O=C(/C=C/Sc1ccccc1)c1ccc(Cl)cc1	0	-11	-4	-1
Cc1cc2[nH]c(=O)cc(-c3ccccc3)n2n1	1	-7	0	-5
